Shown are actives, neighbours in structure and some others; about 3.5% of the full set was active somewhere.
Anthrax LF prot = inhibitors of Bacillus anthracis lethal factor protease | P15917 | multiplex microsphere protease cleavage assay, LF | inhibition, % at 10 µM | actives 0.12% (n = 360,000) | AID 588501; note: plate controls were buffer without enzyme for full effect and enzyme alone for no effect
BoNT-A LC inh2 = BoNT A light chain protease inhibition; multiplex microsphere protease substrate cleavage, flow cytometry; inhibition, % at 10 µM; actives 0.17% (n = 360,000); AID 588499; note: plate controls were buffer without enzyme for full effect and enzyme alone for no effect
BoNT F protease = inhibitors of Botulinum neurotoxin F light chain protease. Multiplex microsphere protease cleavage assay, flow cytometry. inhibition, % at 10 µM. actives 0.22% (n = 360,000). AID 588497; in the data active = inhibition above about 35%, passing the limit was not always enough; inconclusive = no clear call, values can overlap the other calls; note: plate controls were buffer without enzyme for full effect and enzyme alone for no effect
Bead autofluor = counter-screen for toxin protease inhibitors: compound fluorescence; compound autofluorescence counterscreen, microsphere flow cytometry; active compounds read high; fluorescence intensity (no concentration beside the values); actives 3.1% (n = 360,000); AID 624483; in the data active = fluorescence intensity above about 16000; inconclusive = no clear call, values can overlap the other calls
BH1578 lux ind = inducers of Vibrio cholerae quorum light production without autoinducers. activation, % at 18.7 µM. AID 588436. V. cholerae BH1578 lux reporter, luminescence, 6 h. actives 0.16% (n = 350,000); in the data active = activation mostly above about 9.7%, no sharp cut-off; inconclusive = no clear call, values can overlap the other calls; inactive = mostly below about 3.7%
Active calls of the source: *; i = inactive; u = inconclusive; x = no result shown. Cut-off read from the data, not from the text of the source, unless noted: active = inhibition above about 30%; inconclusive = no clear call, values can overlap the other calls; inactive = below that.

SMILES	Anthrax LF prot	BoNT-A LC inh2	BoNT F protease	Bead autofluor	BH1578 lux ind
O=C(COC(=O)C1CCC1)NCc1ccc(Cl)cc1Cl	u	u	u	u	i
COc1ccc(CNc2cc(C)ccc2C)c(OC)c1OC	-3	0	-7	19482*	1
C=CCN(CC=C)c1cnn(-c2nc3ccccc3[nH]2)c(=O)c1Cl	-2	-3	-2	21324*	1
CCN1CCN(C(=O)c2ccc(COc3cccc(Cl)c3)o2)CC1	-3	0	-1	5977	i
Cc1cc(C)cc(N(CC(=O)NC(C)(C)C)C(=O)CNC(=O)c2cccs2)c1	-5	1	2	4391	i
Cn1c(NCc2ccccc2)nc2c1c(=O)n(Cc1ccc(Br)cc1)c(=O)n2C	1	-1	1	3167	i
O=C(Nc1ccc2nc3n(c(=O)c2c1)CCCCC3)C(=O)N1CCN(c2ccc(F)cc2)CC1	-1	0	4	5153	-1
Cc1c(-c2cccc(Cl)c2)nc2ccccc2c1C(=O)NC1CC1	-2	-1	-8	5810	i
CCOC(=O)CNC(=O)CSc1nc2sc(C)c(C)c2c(=O)n1C	-2	-2	-5	23793*	3
CCC(C)NC(=O)CCC(=O)Nc1ccc2nc(N3CCOCC3)cc(C)c2c1 (configuration not stated)	-2	1	6	2804	6
Nc1cc(=O)[nH]c(SCC(=O)Nc2cccc(Cl)c2)n1	-1	-2	-3	17592*	i
O=C(O)c1ccc(CSc2nnc(COc3ccccc3)o2)cc1	1	2	7	4864	-1
COCCNC(=O)c1ccccc1NC(=O)COc1ccccc1	2	2	4	20130*	-6
CCN(CC(=O)Nc1c(F)cccc1F)C(=O)c1ccc(S(=O)(=O)N2CCCC2)cc1	3	1	-5	5220	-2
COc1ccc(-c2nn(-c3ccccc3)cc2/C=C/C(=O)N2CCOCC2)cc1OC	-12	1	6	4326	-1
CCOC(=O)c1c(NC(=O)CCN2C(=O)c3ccccc3C2=O)sc(C(=O)OC(C)C)c1C	-4	u	-3	17126*	i
CCC(C(=O)Nc1ccccn1)c1ccccc1 (configuration not stated)	0	0	-6	4719	-1
COc1cc(/C=N/N2CCN(Cc3ccc(Cl)cc3)CC2)cc(Br)c1O	-2	-4	36*	4715	i
CC(=NCCN1CCCCC1)c1c(O)n(Cc2ccccc2)c(=O)[nH]c1=O	2	-1	2	23910*	1
CCOC(=O)c1cc(C)n(Cc2ccc(OCC)c(OC)c2)c1C	-16	10	10	17147*	0
Cc1ccc(NC(=S)NNC(=O)c2c([N+](=O)[O-])c(C)nn2C)cc1	-2	-1	-4	23365*	0
COC(=O)c1cccc(S(=O)(=O)N(Cc2ccco2)Cc2cc3cc(OC)c(OC)cc3[nH]c2=O)c1	-2	0	-1	10265	-5
CCNC(=O)COc1cccc2ccccc12	-1	-1	0	21317*	i
Cc1cc2c(c(=O)n1Cc1ccc3c(c1)OCO3)C(c1cccnc1)C(C#N)=C(N)O2 (configuration not stated)	-3	-1	-3	20731*	i
O=C(c1ccc(C(=O)N2CCCc3ccccc32)s1)N1CCCc2ccccc21	3	0	2	9169	0
SMILES	Anthrax LF prot	BoNT-A LC inh2	BoNT F protease	Bead autofluor	BH1578 lux ind
Cc1ccccc1SCC(=O)NC1CCOC1=O (configuration not stated)	-2	1	2	22927*	i
COCCNC(=O)C(c1ccc(F)cc1)N(Cc1cccs1)C(=O)CCC(=O)Nc1ccccn1 (configuration not stated)	12	-2	-7	3705	-1
COc1ccccc1N1CCN(C(=O)C(C)N(c2ccccc2)S(C)(=O)=O)CC1 (configuration not stated)	-1	u	-6	21669*	3
CCCCn1c(SCC(=O)Nc2ccc(NC(C)=O)cc2)nc2ccccc2c1=O	10	2	13	3719	-2
O=C(c1cccs1)N(Cc1ccco1)C1CCS(=O)(=O)C1 (configuration not stated)	1	3	5	22695*	0
N#CCCN/N=C(\Cc1nc2ccccc2[nH]1)c1ccccc1	2	3	-2	22721*	0
CCC(CO)NCc1ccccc1OC(C)C (configuration not stated)	-4	-1	-4	4564	-1
Cc1ccc(-n2c(Cc3cccn3C)nnc2SCC(=O)NCc2ccco2)cc1	-2	0	-8	11487	2
CSc1ccc(CC(=O)N2CCC(n3nccc3NC(=O)C3CC3)CC2)cc1	-5	2	10	5958	i
[O-]C1=N[N+](=C(c2ccccc2)c2ccccc2)C1	-1	-1	-5	3974	i
COn1c(SCc2cccc(Cl)c2)nc2ccccc2c1=O	-2	-2	-10	17254*	i
CC(=O)c1ccc(NC(=O)c2ccc3nc(-c4ccco4)c(-c4ccco4)nc3c2)cc1	5	14	u	3806	i
O=C(Nc1ccc(Cl)cc1)C1=Cc2cc(Cl)ccc2OC1	-1	0	0	3580	0
Cc1onc(-c2ccccc2)c1-c1n[nH]c(=S)n1-c1ccccc1Cl	-2	-1	-2	22416*	i
CCOC(=O)C1=C(C)NC2=C(C(=O)CC(C)(C)C2)C1c1ccc(N(C)C)cc1 (configuration not stated)	-2	-3	-7	24751*	i
Cc1cc2c(SCC(=O)NC3CCCC3)ncnc2s1	0	-2	-14	3409	0
O=C(Nc1ccc(F)cc1)c1sccc1SCc1cccc(C(F)(F)F)c1	-4	u	-14	26797*	i
Cc1cc(C(=O)Nc2nnc(C3CCCCC3)s2)cs1	-4	u	-4	23418*	i
CCOc1ccc(C(=O)N2CCC3(CC2)NCCc2[nH]cnc23)cc1OCC	1	2	1	3991	1
N#Cc1ccc(Oc2nc(C(N)=O)cc(-c3ccccc3)n2)cc1	-2	-5	-8	24851*	-1
O=C(O)C1CC=CCC1C(=O)N1CCN(c2nc(-c3ccccc3Cl)c3cc(Br)ccc3n2)CC1 (configuration not stated)	-8	-3	-56	16567*	x
O=C(OCc1nnc(-c2cccs2)o1)C1=NN(c2ccccc2)C(=O)CC1	-2	-6	u	6448	0
COC(=O)Cc1c[nH]c2cccc(OCC(O)CN(Cc3ccc([N+](=O)[O-])cc3)C(C)(C)C)c12 (configuration not stated)	-6	-3	-9	24016*	i
O=C(CSc1nc2ccccc2c(=O)[nH]1)Nc1ccc(Br)cc1	-9	-1	-3	6188	1
Cc1occc1C(=O)Nc1ccc2c(c1)OCCO2	-8	u	1	20875*	i
COC(=O)c1ccc(Oc2nc(C(N)=O)cc(-c3ccccc3)n2)cc1	5	0	-8	6089	-1
CCCC(=O)Nc1ccc2oc(-c3ccc(OC)c(Br)c3)nc2c1	-6	3	3	21634*	i
Cc1ccc(NC(=S)N(CCC(C)C)C(C)c2ccncc2)c(Cl)c1 (configuration not stated)	-2	0	-2	5171	i

High-throughput results deposited in PubChem by several laboratories.
